Screening results (PubChem BioAssay)
Sampled rows, rich in hits. Any-hit rate of the full collection: about 2.2%.
BaF3 tox: parental Ba/F3 cell viability inhibition, counter-screen for JAK2V617F inhibitor project, murine pro-B, CellTiter-Glo luminescence. CellTiter-Glo ATP luminescence. inhibition, % at 5.6 µM. 220,000 tested, 1.1% active;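 active = inhibition above a per-campaign cutoff, the mean inhibition of all tested compounds plus 3 SD, cut at about 27% in these data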
APP transl inh: inhibitors of APP translation via 5'UTR reporter, primary screen, APP 5'UTR luciferase, SH-SY5Y cells; SH-SY5Y APP 5'UTR-luciferase reporter, luminescence; inhibition, % at 2 µM; 190,000 tested, 0.82% active;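 active = inhibition above a set limit, derived from the sample mean plus 3 SD, cut at about 45% in these data; inconclusive = one replicate passes the limit while the other fails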
aSyn 5UTR inh: MLPCN primary screen, SNCA 5' untranslated region | alpha-synuclein 5'UTR reporter, inhibitor activity | inhibition, % (tested at 7.5 µM) | 300,000 tested, 0.82% active | AID 1813, 2009; in the data active = inhibition above about 60%; inconclusive = no clear call, values can overlap the other calls;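 note: H4 neuroglioblastoma cells stably carrying SNCA 5'UTR luciferase fusion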
Ba/F3 V617F tox: reduced viability of JAK2V617F-dependent Ba/F3 cells, primary screen, JAK2V617F inhibitor project, cell-based, Ba/F3 EpoR-JAK2V617F, luminescence | ATP luminescence | inhibition, % at 5.6 µM | 220,000 tested, 1.1% active | AID 1446, 2008;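 active = inhibition above the campaign mean plus 3 SD over all tested compounds, cut at about 24% in these data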;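 note: cytokine-independent growth of Ba/F3 cells driven by EpoR plus mutant JAK2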
KLF5 inh: KLF5 expression inhibitors, primary screen, DLD-1 cells, luminescence; DLD-1 KLF5 promoter-luciferase reporter; inhibition, % at 5 µM; 290,000 tested, 0.23% active;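 active = inhibition above a per-plate limit of that plate's mean compound inhibition plus 3 SD, cut at about 60% in these data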;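 note: higher means less KLF5 promoter-driven luciferase light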
IEC-6 cytotox: cytotoxicity in IEC-6 intestinal epithelial cells, primary screen, cytotoxicity control for KLF5 inhibitor project, cell-based, luminescence; IEC-6 cytotoxicity, luminescence viability; inhibition, % at 5 µM; 290,000 tested, 0.78% active
IEC-6 cytotox cf: cytotoxic compounds in IEC-6 epithelial cells, confirmation, cytotoxicity control, cell-based, luminescence. IEC-6 rat intestinal epithelial viability. 1,900 tested, 63% active. shares compounds with IEC-6 cytotox. inhibition, % at 5 µM. AID 1907, 2009
A number is an active result; n = inactive; u = inconclusive; x = not tested or not shown. Cut-off read from the data, not from the text of the source, unless noted: active = inhibition above about 22%; inactive = the rest.

SMILES	BaF3 tox	APP transl inh	aSyn 5UTR inh	Ba/F3 V617F tox	KLF5 inh	IEC-6 cytotox	IEC-6 cytotox cf
Cc1ccc2c(C)c(C(=O)N(C)C(C)c3ccon3)oc2c1C (stereo unspecified)	x	x	n	x	n	n	x
COc1ccc(OC)c(NC(=O)c2ccc(NC3=NC4CS(=O)(=O)CC4S3)cc2)c1 (stereo unspecified)	x	x	n	x	n	n	x
Cc1ccc(-n2ncc(Br)c(Br)c2=O)cc1	106	94	n	101	n	102	30
Cc1ccc(C)c(N=Nc2ccc(O)c3ncccc23)c1	n	n	n	n	n	n	x
C=CCn1c(SCC(=O)c2cccs2)nc2sc(CC)cc2c1=O	n	n	n	n	n	30	36
O=C(NCc1cccnc1)c1ccc(NC(=O)c2ccc(Br)cc2)cc1	x	x	n	x	n	89.2	43.4
CCCc1cc(=O)[nH]c2nnc(SCC(=O)Nc3cc(C)on3)n12	x	x	n	x	x	x	x
CC(C)NC(=O)c1cc(-c2cccs2)nc2ccccc12	x	x	n	x	n	n	x
Cc1ccc2nc(SCc3nnc(-c4ccccc4Br)o3)[nH]c2c1	n	n	n	n	n	22	n
CC(=O)NC(c1ccc(Cl)cc1Cl)c1ccc2cccnc2c1O (stereo unspecified)	x	x	86	x	n	49	73
Cc1cccc2cc(C#N)c(SCC(=O)N3CC(=O)Nc4ccccc43)nc12	89	96	110	85	n	93	74
COc1ccc(C)cc1NC(=O)CNC(c1ccccc1)c1ccc(C)cc1 (stereo unspecified)	x	x	103	x	n	69	51
Cc1cc(C)nc(NS(=O)(=O)c2ccc(NC(=O)c3ccc(O)cc3O)cc2)n1	x	x	n	x	n	n	x
CCC(=O)NC(c1ccc(C)cc1)c1ccc2cccnc2c1O (stereo unspecified)	x	x	81	x	73	61	82
CC(=O)N/C(=N/c1nc(C)cc(C)n1)Nc1cccc(C)c1C	x	x	n	x	n	n	x
CN(c1ccccc1C(=O)O)S(C)(=O)=O	n	n	n	n	n	n	x
COc1cnc(-c2ccccc2)[nH]c1=O	n	n	n	n	n	n	x
CCn1ncc(C2=NOC(C(=O)NCc3ccc(Cl)cc3)C2)c1C (stereo unspecified)	n	49	n	n	n	83	51
C=CCn1c(SCC(=O)c2cccs2)nnc1-c1cccc(OC)c1	n	n	n	n	n	n	x
CNc1cc(C)nc(-n2nc(C)cc2C)n1	n	n	n	n	n	n	x
Cc1ccc2c(CN(C)Cc3cccc(F)c3)cc(=O)oc2c1C	x	x	n	x	n	41	24
O=[N+]([O-])c1cc2c(cc1/C=N\NS(=O)(=O)c1ccccc1)OCO2	n	n	n	n	n	n	x
COc1ccccc1N1CCN(C(=O)c2ccc3[nH]c(C)c(C)c3c2)CC1	x	x	72	x	n	73	57
COC(=O)c1ccc(NC(=O)c2nc(S(=O)(=O)Cc3cccc(C)c3)ncc2Cl)cc1	x	x	u	x	n	43.2	n
COc1ccccc1C(=O)Nc1nc2ccccc2s1	x	x	109	x	n	29	28
SMILES	BaF3 tox	APP transl inh	aSyn 5UTR inh	Ba/F3 V617F tox	KLF5 inh	IEC-6 cytotox	IEC-6 cytotox cf
CCCCNC(=O)NC1(C(F)(F)F)Oc2ccccc2O1	n	n	n	n	n	n	x
O=[N+]([O-])c1cccnc1S(=O)(=O)c1ccccc1	x	x	n	x	n	41	n
CC(Oc1ccc(C(=O)c2ccc(F)cc2)cc1)C(=O)N1CCOCC1 (stereo unspecified)	x	x	n	x	x	x	x
CC(=O)N1c2ccc(S(=O)(=O)N3CCC(C(=O)NC4CCCCC4)CC3)cc2CC1C (stereo unspecified)	x	x	n	x	n	n	x
CC(C)OC(=O)c1ccc2nc3ccccc3nc2c1	x	x	n	x	n	24	n
C/C(=N\NC(=O)c1nnn(-c2nonc2N)c1CN1CCc2ccccc21)c1ccccc1O	x	x	75.2	x	n	54.2	55.7
CC(=O)/C(C#N)=C1\NC(=O)C(Cc2ccccc2)S1 (stereo unspecified)	n	n	n	n	n	75.9	51.4
COc1ccc(-n2ncc3c(N4CCN(c5cccc(C)c5C)CC4)ncnc32)cc1	x	x	n	x	n	n	x
Cc1ccccc1-n1cnc2cc(NCc3cccs3)ccc21	n	n	n	n	n	n	x
Cc1cccc(CSc2cccc3cccnc23)c1	n	n	n	n	n	32	37
COc1ccccc1/C=N/NC(=O)c1cc2c(OC)c(OC)ccc2[nH]1	x	x	n	x	n	46.8	n
COc1cccc(CNC(=O)c2nnn(CC(=O)Nc3ccc(Br)cc3)c2N)c1	x	x	86	x	n	34	n
O=C(N/N=C/c1ccc2c(c1)OCO2)c1cccc2ccccc12	x	x	n	x	n	28.0	25.3
CCC[C@H](CN[C@@H](CNC)[C@H](C)CC)NCCc1cc(C(F)(F)F)cc(C(F)(F)F)c1	x	x	124	x	n	36	57
COc1ccc(NC(=O)Cc2ccccc2)cn1	n	n	n	n	n	n	x
COc1ccc(C(=O)c2ccc(N(C)C)cc2)c2ccccc12	78.3	91.5	73.8	76.8	n	78.0	58.5
COc1ccc(CN2CCC(C)CC2)cc1OCc1ccccc1	x	x	n	x	n	n	x
CCCOc1ccc(S(=O)(=O)n2cc(F)c(=O)[nH]c2=O)cc1	x	x	n	x	n	44	n
COC(c1ccc(Cl)cc1)(c1ccc(Cl)cc1)C(Oc1nc(C)cc(C)n1)C(=O)O (stereo unspecified)	x	x	n	x	n	n	x
Cc1ccc(C(=O)Nc2ncc(Cc3ccccc3)s2)o1	79.1	n	n	81.0	n	51.3	39.7
COc1ccc(-c2csc(-c3ccc(O)cc3)n2)cc1	47	x	n	64	n	50	44
CCOc1ccc(S(=O)(=O)Nc2cccc(C(=O)NCC3CCCO3)c2)cc1 (stereo unspecified)	x	x	n	x	x	x	x
CNc1cc(-n2nc(C)cc2-c2ccccc2)ncn1	n	n	n	n	n	n	x
CCN(CC)c1ccc2cc(C(C)=O)c(=O)oc2c1	n	n	n	n	n	n	x
CCOC(=O)c1ccccc1NC(=O)Cn1c(-c2nonc2N)nc2ccccc21	75.0	94.4	73.0	78.9	n	76.7	52.4
O=C(Nc1ccc(-n2ccc(C(F)(F)F)n2)cc1)Nc1cccc(Cl)c1	63	x	n	54	n	23	48
Cc1cccc(Nc2nc(NCc3ccco3)nc(N3CCOCC3)n2)c1	n	n	n	n	n	31	n
CN1c2ccccc2C(C)(C)C12C=Nc1c(cc(N3CCOCC3)c3ccccc13)O2 (stereo unspecified)	n	n	n	n	n	n	x
